From PubChem BioAssay (NCI)
Compounds without any hit were thinned out: in the full panel of roughly 83,000, 20% have a hit.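 Each cell line was grown in a 96-well plate and treated with one concentration of compound for 48 hours. Values below 10 were considered active.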 Values without a mark were called inactive. Activity calls are given as the source filed them.

Tested on: MDA-MB-231 breast
Experiment: NCI-60 one-dose screen, 48 h (100 = growth as untreated, 0 = no growth, -100 = all killed)
Settings: 10 µM unless noted

Row | Compound | growth
1 | Cc1nc2sc(C(=O)Nc3cccc(Cl)c3C)c(N)c2cc1C(=O)/C=C/c1ccccc1 | -38.4% (active)
2 | CN1CCN(Cc2ccc(NC(=O)c3cncc(C#Cc4cnc(N)cc4C#N)c3)cc2C(F)(F)F)CC1 | 6.83% (active)
3 | c1cc(OCCN2CCCC2)ccc1CNc1ccc2nc(CCC3CCCCC3)[nH]c2c1 | 11.2%
4 | CCN(CC)CCOc1ccc2c(-c3ccccc3)c(-c3ccc(OC)cc3)c(=O)oc2c1 | 67.3%
5 | O=C1/C(=C/c2c[nH]c(=O)[nH]c2=O)SC(=S)N1Cc1ccccc1 | 101%
6 | CCN(CC)CCCNc1cc(OC)c(OC)c2cccnc12 | 74.2%
7 | COc1cc(Cc2cc(OC)c(O)c(OC)c2)cc(OC)c1O | 95.2%
8 | CSc1ccc(N2C(=N)C(=S)N(c3ccc(C)cc3)C2=O)cc1 | 101%
9 | CCOC(=O)/C(=C(/C)NCC(C)C)c1cc(O)c(O)c2c(C)cc(=O)[nH]c12 | 61.3%
10 | C/C(=C(\c1ccc(OCCN2CCCCCC2)cc1)c1ccc(OC(=O)c2ccccc2)cc1)c1ccc(Cl)cc1 | 51.1%
11 | COCCn1cc(-c2csc(-c3c[nH]c4ccc(F)cc34)n2)c2cccnc21 | 27.5%
12 | Cc1ccc2cnc(N)c(C#Cc3cc(C(=O)Nc4ccc(CN5CCN(C)CC5)c(C(F)(F)F)c4)cnc3C)c2c1 | -70.5% (active)
13 | O=C(NNc1nc2cc(F)ccc2n2c(CN3CCOCC3)ccc12)c1ccccc1 | 17.3%
14 | COc1ccc(-c2nc(SCC(=O)Nc3nc4ccc(C)cc4s3)[nH]c(=O)c2C#N)cc1OC | 97.9%
15 | CCOC(=O)c1ccc[nH]1 | 126%
16 | COc1cc(Cc2cc(-c3ccccc3)nn(Cc3ccccc3)c2=O)cc(OC)c1OC | 50.1%
17 | O=C(Nc1ccc(Nc2ccncc2)cc1)c1ccc(Nc2ccnc3ccc([N+](=O)[O-])cc23)cc1 | 80.5%
18 | C[C@H]1[C@H](C)CC[C@]2(C(=O)NCCNCCN)CC[C@]3(C)C(=CC[C@@H]4[C@@]5(C)CCC(=O)C(C)(C)[C@@H]5CC[C@]43C)[C@H]12 | 52.9%
19 | COc1ccc(C/C(C)=C(\c2ccc(Cl)cc2)c2ccc(OCCN3CCCC3)cc2)cc1 | 85.7%
20 | CCOc1ccc(NC(=O)Nc2ccc(OCC)cc2)cc1 | 110%

Row | Compound | growth
21 | Cc1ccc(NC(=O)c2cc3ccccc3cc2O)c(C)c1 | 97.8%
22 | COC(=O)c1c2c(c[n+]([O-])c1C)C(=O)C=C(NCc1ccccc1)C2=O | -17.7% (active)
23 | C=C1C(=O)O[C@H]2[C@H]1CC/C(CNC(=O)Cc1c[nH]c3ccccc13)=C\CC[C@@]1(C)O[C@@H]21 | 16.1%
24 | C#CCOc1ccc2nc(CCl)c(Cl)c(Nc3cccc(C(F)(F)F)c3)c2c1 | 55%
25 | O=C1/C(=C/c2cccc(Br)c2)COc2ccc(O)cc21 | 27.9%
26 | CCN(CC)CCOc1ccc(/C(=C(\C)Cc2ccc(OC)cc2)c2ccc(OC(=O)NCc3ccccc3)cc2)cc1 | 76.3%
27 | O=C(CCCCCCCC(=O)N1CCCCC1)N1CCCCC1 | 94.1%
28 | Cc1ccc(-c2nc(SCC(=O)N3CCN(c4cc5c(cc4F)c(=O)c(C(=O)O)cn5C4CC4)CC3)nc(Cl)c2C#N)cc1 | 99.7%
29 | CSc1ccc2c3c(n(C[C@H](O)CO)c(=O)c2c1)-c1ccccc1C3=O | 108%
30 | Cc1cn(C)cn1 | 112%
31 | C#Cc1cccc(Nc2ncnc3cc(NC(=O)CCl)ccc23)c1 | -70.3% (active)
32 | O=S(=O)(NCCNc1nccc(-c2c(-c3ccc(F)c(O)c3)nc3sccn23)n1)c1ccc(Cl)cc1 | 50.1%
33 | COc1ccc(C(O)c2cc3c(N)c(C(=O)Nc4cccc5ccccc45)sc3nc2C)cc1 (stereo not given) | 13.6%
34 | O=C(Nc1cc(Cl)ccc1O)c1ccccc1Nc1ccnc(C(F)(F)F)c1 | 29.8%
35 | COc1ccc(/C=C2\c3cc(OC)c(OC)c(OC)c3CC[C@@H]2O)cc1F | 28.8%
36 | CCN(CC)C(=O)C1=C(C)NC(=O)NC1c1ccc2c(c1)OCO2 (stereo not given) | 108%
37 | COc1ccc(C=Nc2c(C(=O)Nc3cccc(Cl)c3C)sc3nc(C)c(C(=O)/C=C/c4ccc(OC)cc4)cc23)cc1 | 2.5% (active)
38 | CC(C)(C)c1ccc(S(=O)(=O)Oc2ccc(-c3sc4cc(OS(=O)(=O)c5ccc(C(C)(C)C)cc5)ccc4c3C(=O)c3ccc(OCCN4CCCCC4)cc3)cc2)cc1 | 103%
39 | COc1cc(/C=C/c2cc(/C=C/c3ccc(O)c(OC)c3)n(C(=O)Nc3ccc(Cl)cc3)n2)ccc1O | 14.3%
40 | O=c1cc(CP(=O)(O)O)c2cc(O)c(-c3ccccc3)cc2o1 | 111%
